Experimental data reported in the supplement of paper PMC10849652.
The full data set covers some 7,900 targets. This sample favours those with a hit. About 0.6% of all pairs of compound and target were hits. Values without a mark were called inactive.

Key:
Assay in all cases: log2 fold change, soluble protein after heating vs DMSO (PISA); higher = thermal stabilisation; K562 cells, 10 uM, 30 min; active = over 0.2 and 3.5 SD of the protein, either way, in both replicates (recomputed)
bafetinib = compound: Cc1ccc(NC(=O)c2ccc(CN3CC[C@H](N(C)C)C3)c(C(F)(F)F)c2)cc1Nc1nccc(-c2cncnc2)n1 [bafetinib]
Summary of the method: (§1)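 K562 cells (2×10^6 cells/mL) were treated with 10 μM compound for 30 min, and aliquots were heated for 3 min over 48°C-58°C. Pooled aliquots were extracted in PBS with 0.5% NP-40 at 4°C, and the supernatant after 21,000xg for 90 min was measured by TMTpro 16plex LC-MS/MS with channel sums equalised. Reported thermal stability, relative to control samples and from duplicates, is a log2 fold change.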

[1] = compound: Cc1cccc(CC(=O)N2CCc3c2ccc(-c2cn(C)c4ncnc(N)c24)c3F)n1
Summary of the method: as §1

nilotinib = compound: Cc1cn(-c2cc(NC(=O)c3ccc(C)c(Nc4nccc(-c5cccnc5)n4)c3)cc(C(F)(F)F)c2)cn1 [nilotinib]
Summary of the method: as §1

[2] = compound: Cc1nc(Nc2n[nH]c3c2CN(C(=O)N[C@H](CN(C)C)c2ccccc2)C3(C)C)c2sccc2n1
Summary of the method: as §1

dasatinib = compound: Cc1nc(Nc2ncc(C(=O)Nc3c(C)cccc3Cl)s2)cc(N2CCN(CCO)CC2)n1 [dasatinib]
Summary of the method: as §1

[3] = compound: Cc1ncc(-c2ccnc(Nc3ccc(S(C)(=O)=O)cc3)n2)n1C(C)C
Summary of the method: as §1

[4] = compound: Cn1cc(-c2ccc3c(c2)CCN3C(=O)Cc2cccc(C(F)(F)F)c2)c2c(N)ncnc21
Summary of the method: as §1

[5] = compound: Cn1cc(-c2ccc3nnc(C(F)(F)c4ccc5ncccc5c4)n3n2)cn1
Summary of the method: as §1

tipifarnib = compound: Cn1cncc1[C@@](N)(c1ccc(Cl)cc1)c1ccc2c(c1)c(-c1cccc(Cl)c1)cc(=O)n2C [tipifarnib]
Summary of the method: as §1

mubritinib = compound: FC(F)(F)c1ccc(/C=C/c2nc(COc3ccc(CCCCn4ccnn4)cc3)co2)cc1 [mubritinib]
Summary of the method: as §1

[6] = compound: NC(=O)Nc1cc(-c2cccc(F)c2)sc1C(=O)N[C@H]1CCCNC1
Summary of the method: as §1

[7] = compound: NC1(c2ccc(-c3nc4ccn5c(=O)[nH]nc5c4cc3-c3ccccc3)cc2)CCC1
Summary of the method: as §1

entinostat = compound: Nc1ccccc1NC(=O)c1ccc(CNC(=O)OCc2cccnc2)cc1 [entinostat]
Summary of the method: as §1

vorinostat = compound: O=C(CCCCCCC(=O)Nc1ccccc1)NO [vorinostat]
Summary of the method: as §1

citarinostat = compound: O=C(CCCCCCNC(=O)c1cnc(N(c2ccccc2)c2ccccc2Cl)nc1)NO [citarinostat]
Summary of the method: as §1

silmitasertib = compound: O=C(O)c1ccc2c(c1)nc(Nc1cccc(Cl)c1)c1ccncc12 [silmitasertib]
Summary of the method: as §1

[8] = compound: O=C1NC(=O)C(c2cnc3ccccn23)=C1c1cn2c3c(cc(F)cc13)CN(C(=O)N1CCCCC1)CC2
Summary of the method: as §1

[9] = compound: c1cc(OCCN2CCCCC2)cc(-c2n[nH]c3ccc(-c4nnc[nH]4)cc23)c1
Summary of the method: as §1

[10] = compound: NC(=O)c1cnc(N[C@@H]2CCCC[C@@H]2N)nc1Nc1cccc(-n2nccn2)c1
Summary of the method: as §1

[11] = compound: NCC(=O)Nc1ccc(-n2nc(C(F)(F)F)cc2-c2ccc3c(ccc4ccccc43)c2)cc1
Summary of the method: as §1

Chain of UniProt P24863 (P24863 whole entry, looked up): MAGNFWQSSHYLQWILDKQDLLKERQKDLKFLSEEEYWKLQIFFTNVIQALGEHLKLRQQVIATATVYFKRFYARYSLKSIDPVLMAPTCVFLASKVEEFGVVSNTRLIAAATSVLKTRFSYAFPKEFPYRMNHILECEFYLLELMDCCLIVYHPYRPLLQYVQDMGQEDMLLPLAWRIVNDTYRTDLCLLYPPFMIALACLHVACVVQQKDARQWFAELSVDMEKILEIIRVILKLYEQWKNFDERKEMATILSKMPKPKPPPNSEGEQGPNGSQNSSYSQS
Chain of UniProt P35219 (P35219 whole entry, looked up): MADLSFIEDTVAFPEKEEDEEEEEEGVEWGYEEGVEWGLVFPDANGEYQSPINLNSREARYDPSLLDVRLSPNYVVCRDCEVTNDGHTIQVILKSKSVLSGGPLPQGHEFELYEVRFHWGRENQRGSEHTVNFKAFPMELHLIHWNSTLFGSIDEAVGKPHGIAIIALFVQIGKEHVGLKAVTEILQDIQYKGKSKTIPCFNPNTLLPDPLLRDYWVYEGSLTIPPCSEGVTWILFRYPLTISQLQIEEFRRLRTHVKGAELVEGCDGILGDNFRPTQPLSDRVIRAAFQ
Chain of UniProt Q9UNS2 (Q9UNS2 whole entry, looked up): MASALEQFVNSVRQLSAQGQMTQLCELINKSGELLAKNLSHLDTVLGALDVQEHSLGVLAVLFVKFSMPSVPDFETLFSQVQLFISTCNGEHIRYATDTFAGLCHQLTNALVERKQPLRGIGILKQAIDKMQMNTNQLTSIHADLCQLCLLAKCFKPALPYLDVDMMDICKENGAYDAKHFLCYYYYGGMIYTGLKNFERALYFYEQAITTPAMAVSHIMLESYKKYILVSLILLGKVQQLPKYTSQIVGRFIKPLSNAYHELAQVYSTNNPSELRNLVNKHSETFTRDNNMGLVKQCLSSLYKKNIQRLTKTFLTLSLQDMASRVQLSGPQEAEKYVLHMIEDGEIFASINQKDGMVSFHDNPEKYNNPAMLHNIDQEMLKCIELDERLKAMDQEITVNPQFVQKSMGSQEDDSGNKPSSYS
Chain of UniProt Q96LT7 (Q96LT7 whole entry, looked up): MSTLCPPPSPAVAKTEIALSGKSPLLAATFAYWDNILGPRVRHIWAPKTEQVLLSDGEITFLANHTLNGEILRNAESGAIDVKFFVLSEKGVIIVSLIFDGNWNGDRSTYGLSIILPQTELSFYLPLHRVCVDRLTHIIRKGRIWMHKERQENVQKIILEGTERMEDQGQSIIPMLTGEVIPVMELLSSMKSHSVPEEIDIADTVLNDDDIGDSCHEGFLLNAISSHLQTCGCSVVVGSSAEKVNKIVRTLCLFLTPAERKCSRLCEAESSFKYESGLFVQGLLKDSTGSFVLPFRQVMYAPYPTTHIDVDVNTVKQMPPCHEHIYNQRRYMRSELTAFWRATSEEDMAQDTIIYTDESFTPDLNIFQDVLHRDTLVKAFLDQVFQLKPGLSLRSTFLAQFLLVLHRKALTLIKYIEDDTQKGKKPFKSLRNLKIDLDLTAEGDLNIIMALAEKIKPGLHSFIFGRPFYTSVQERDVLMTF
Chain of UniProt Q16740 (Q16740 whole entry, looked up): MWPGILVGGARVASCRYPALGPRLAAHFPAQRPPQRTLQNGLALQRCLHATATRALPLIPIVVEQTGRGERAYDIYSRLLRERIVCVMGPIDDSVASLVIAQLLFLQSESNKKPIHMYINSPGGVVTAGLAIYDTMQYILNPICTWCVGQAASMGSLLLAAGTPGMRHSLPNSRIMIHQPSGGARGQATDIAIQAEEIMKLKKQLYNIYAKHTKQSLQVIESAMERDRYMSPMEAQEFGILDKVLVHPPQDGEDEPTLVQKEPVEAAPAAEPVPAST
Chain of UniProt Q96MX0 (Q96MX0 whole entry, looked up): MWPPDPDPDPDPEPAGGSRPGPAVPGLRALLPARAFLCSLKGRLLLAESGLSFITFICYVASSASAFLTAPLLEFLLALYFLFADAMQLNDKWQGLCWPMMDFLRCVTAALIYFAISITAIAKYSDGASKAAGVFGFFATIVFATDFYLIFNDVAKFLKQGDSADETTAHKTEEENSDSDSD
Chain of UniProt Q8N4S0 (Q8N4S0 whole entry, looked up): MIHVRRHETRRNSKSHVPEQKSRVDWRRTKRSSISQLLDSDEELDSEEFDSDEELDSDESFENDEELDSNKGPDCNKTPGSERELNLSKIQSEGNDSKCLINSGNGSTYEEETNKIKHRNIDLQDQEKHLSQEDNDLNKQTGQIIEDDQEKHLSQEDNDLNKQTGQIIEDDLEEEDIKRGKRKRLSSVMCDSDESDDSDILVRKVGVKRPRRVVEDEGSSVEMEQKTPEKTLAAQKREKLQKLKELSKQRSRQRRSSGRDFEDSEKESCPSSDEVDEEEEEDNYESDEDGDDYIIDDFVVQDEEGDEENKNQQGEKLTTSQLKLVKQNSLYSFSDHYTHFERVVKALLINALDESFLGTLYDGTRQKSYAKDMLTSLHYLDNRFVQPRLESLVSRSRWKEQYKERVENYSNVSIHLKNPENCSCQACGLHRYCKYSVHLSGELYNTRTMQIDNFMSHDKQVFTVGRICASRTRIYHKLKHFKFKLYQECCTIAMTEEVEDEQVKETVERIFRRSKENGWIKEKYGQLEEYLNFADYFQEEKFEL
Chain of UniProt Q9UHN6 (Q9UHN6 whole entry, looked up): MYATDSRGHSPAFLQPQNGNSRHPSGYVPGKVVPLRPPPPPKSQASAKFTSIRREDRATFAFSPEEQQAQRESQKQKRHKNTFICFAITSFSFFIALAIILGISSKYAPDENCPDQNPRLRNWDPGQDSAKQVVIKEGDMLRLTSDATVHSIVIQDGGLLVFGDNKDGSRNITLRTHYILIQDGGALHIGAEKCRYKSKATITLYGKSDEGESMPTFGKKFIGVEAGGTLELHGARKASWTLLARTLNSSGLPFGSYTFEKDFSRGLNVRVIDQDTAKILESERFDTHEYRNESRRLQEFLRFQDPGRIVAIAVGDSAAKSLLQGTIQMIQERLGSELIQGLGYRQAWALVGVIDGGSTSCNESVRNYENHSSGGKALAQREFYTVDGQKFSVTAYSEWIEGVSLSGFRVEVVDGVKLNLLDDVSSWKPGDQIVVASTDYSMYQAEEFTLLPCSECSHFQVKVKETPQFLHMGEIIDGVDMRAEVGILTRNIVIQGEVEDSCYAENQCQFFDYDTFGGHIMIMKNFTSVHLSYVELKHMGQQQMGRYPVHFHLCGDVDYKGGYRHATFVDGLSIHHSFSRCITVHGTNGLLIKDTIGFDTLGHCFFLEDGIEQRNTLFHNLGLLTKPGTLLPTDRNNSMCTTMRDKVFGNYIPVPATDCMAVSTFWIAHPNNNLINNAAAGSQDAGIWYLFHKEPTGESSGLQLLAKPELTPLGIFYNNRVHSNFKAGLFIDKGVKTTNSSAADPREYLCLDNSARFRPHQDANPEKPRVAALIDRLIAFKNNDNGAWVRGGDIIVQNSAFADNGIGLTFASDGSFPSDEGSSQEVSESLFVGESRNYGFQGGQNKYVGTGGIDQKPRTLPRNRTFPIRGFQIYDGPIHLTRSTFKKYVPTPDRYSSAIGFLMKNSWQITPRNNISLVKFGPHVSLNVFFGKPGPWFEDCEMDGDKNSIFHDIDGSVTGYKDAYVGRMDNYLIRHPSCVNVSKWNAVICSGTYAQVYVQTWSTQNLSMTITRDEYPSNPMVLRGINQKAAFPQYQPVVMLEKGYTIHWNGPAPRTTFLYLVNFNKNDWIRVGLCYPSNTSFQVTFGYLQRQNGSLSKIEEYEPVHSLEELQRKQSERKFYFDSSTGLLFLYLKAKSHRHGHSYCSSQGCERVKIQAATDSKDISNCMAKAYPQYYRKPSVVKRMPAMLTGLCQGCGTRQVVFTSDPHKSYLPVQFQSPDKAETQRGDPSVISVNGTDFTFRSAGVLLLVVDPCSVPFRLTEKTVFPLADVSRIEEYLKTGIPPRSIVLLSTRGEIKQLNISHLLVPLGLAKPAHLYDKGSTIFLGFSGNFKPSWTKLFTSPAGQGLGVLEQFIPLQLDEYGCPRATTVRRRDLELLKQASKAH
Chain of UniProt P33552 (P33552 whole entry, looked up): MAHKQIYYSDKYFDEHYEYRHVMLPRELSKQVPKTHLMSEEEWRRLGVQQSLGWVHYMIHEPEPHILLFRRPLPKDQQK
Chain of UniProt Q9BSQ5 (Q9BSQ5 whole entry, looked up): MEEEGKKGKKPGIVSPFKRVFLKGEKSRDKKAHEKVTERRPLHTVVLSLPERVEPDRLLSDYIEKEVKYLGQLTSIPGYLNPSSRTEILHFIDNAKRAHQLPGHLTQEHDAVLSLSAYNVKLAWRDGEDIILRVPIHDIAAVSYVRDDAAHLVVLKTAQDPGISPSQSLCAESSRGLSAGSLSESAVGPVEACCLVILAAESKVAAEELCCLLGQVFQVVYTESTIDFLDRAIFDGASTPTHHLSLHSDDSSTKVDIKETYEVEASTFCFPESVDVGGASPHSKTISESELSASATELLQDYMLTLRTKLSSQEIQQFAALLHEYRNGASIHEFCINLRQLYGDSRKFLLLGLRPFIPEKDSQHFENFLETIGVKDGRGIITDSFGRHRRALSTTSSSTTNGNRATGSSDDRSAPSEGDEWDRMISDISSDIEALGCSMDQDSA
Chain of UniProt P11802 (P11802 whole entry, looked up): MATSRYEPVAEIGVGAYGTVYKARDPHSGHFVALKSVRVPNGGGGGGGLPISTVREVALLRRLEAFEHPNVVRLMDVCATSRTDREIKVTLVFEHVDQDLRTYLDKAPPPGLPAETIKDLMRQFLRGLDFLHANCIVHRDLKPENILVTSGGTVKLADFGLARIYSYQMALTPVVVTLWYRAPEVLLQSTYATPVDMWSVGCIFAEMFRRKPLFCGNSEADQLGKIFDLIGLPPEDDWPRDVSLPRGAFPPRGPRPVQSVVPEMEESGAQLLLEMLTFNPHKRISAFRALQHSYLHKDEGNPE
Chain of UniProt Q9P0B6 (Q9P0B6 whole entry, looked up): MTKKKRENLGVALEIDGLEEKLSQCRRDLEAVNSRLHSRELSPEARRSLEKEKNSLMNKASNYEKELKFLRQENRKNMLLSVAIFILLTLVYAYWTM

Target	log2 fold change (bafetinib)	log2 fold change [1]	log2 fold change (nilotinib)	log2 fold change [2]	log2 fold change (dasatinib)	log2 fold change [3]	log2 fold change [4]	log2 fold change [5]	log2 fold change (tipifarnib)	log2 fold change (mubritinib)	log2 fold change [6]	log2 fold change [7]	log2 fold change (entinostat)	log2 fold change (vorinostat)	log2 fold change (citarinostat)	log2 fold change (silmitasertib)	log2 fold change [8]	log2 fold change [9]	log2 fold change [10]	log2 fold change [11]
CCDC167 (UniProt Q9P0B6)	-0.024	-0.057	-0.03	-0.035	0.193	0.026	-0.185	-0.018	0.142	-0.043	0.014	0.046	0.031	0.008	-0.014	0.135	0.038	0.009	–	–
CORO2A (UniProt Q92828)	0.021	0.015	-0.047	-0.052	-0.066	-0.049	-0.017	-0.255	-0.005	0.048	0.069	-0.287 (active)	-0.061	0.027	-0.114	-0.019	–	-0.212	-0.027	-0.085
CSNK2A1 (UniProt P68400)	-0.02	-0.073	0.032	0.019	-0.03	-0.055	-0.019	0.035	0.03	-0.019	-0.062	0.007	-0.015	0.046	-0.013	–	-0.027	-0.045	0.014	0.05
C9orf72 (UniProt Q96LT7)	0.029	-0.018	0.031	0.073	-0.004	0.006	0.085	-0.05	0.033	0.021	0.028	-0.148	-0.011	0.232	–	-0.067	-0.011	–	-0.041	-0.009
CLPP (UniProt Q16740)	0.025	-0.045	0.022	0.005	0.063	-0.016	0.115	0.02	0.003	0.004	0.044	0.027	0.029	-0.05	0.027	0.007	0.096	-0.031	-0.027	-0.008
CA8 (UniProt P35219)	-0.042	0.079	0.006	-0.017	-0.187	-0.01	0.083	-0.063	-0.064	0.06	0.035	-0.167	0.049	0.025	0.108	0.029	-0.142	-0.027	-0.069	-0.058
CEMIP2 (UniProt Q9UHN6)	-0.018	0.002	0.069	0.083	-0.044	0.031	0.03	0.179	0.033	-0.024	–	-0.243	–	0.038	0.124	0.057	0.034	-0.078	0.072	-0.072
CLCN3 isoform 2 (UniProt P51790)	-0.044	0.076	-0.016	0.034	0.027	0.017	0.017	0.027	0.004	-0.004	0.013	-0.17	0.019	0.037	-0.002	-0.015	-0.002	0.283	0.014	0.024
CCDC82 (UniProt Q8N4S0)	-0.091	–	0.018	-0.017	0.015	-0.043	-0.132	-0.021	0.01	0.087	–	-0.146	–	–	0.023	0.047	-0.169	0.046	-0.083	-0.063
CMTM3 (UniProt Q96MX0)	0.05	-0.078	-0.056	-0.007	0.017	0.013	0.05	–	0.098	-0.052	-0.056	-0.08	-0.03	-0.087	-0.118	0.009	0.096	-0.189	-0.033	0.072
CHST11 (UniProt Q9NPF2)	-0.01	-0.117	0.049	-0.026	–	0.008	0.039	-0.249	-0.012	-0.064	-0.045	-0.181	-0.027	0.001	0.276	-0.044	0.013	0.054	0.068	0.139
COPS3 isoform 2 (UniProt Q9UNS2)	-0.19	-0.295	-0.041	0.227	–	-0.194	–	0.418	0.029	0.138	-0.129	-0.005	-0.007	-0.169	-0.14	0	-0.597	0.011	-0.364	-0.272
CCM2 isoform 2 (UniProt Q9BSQ5)	-0.059	-0.038	–	–	-0.003	–	0.043	-0.021	-0.024	-0.061	-0.103	-0.09	0.326 (active)	-0.038	-0.073	0.048	-0.136	0.069	–	-0.067
CKS2 (UniProt P33552)	-0.021	0.048	-0.008	-0.188	0.096	-0.222	–	–	-0.047	0.325	–	-0.039	–	0.28	-0.092	0.065	–	-0.071	-0.021	–
CCNC (UniProt P24863)	0.031	0.055	–	–	-0.074	–	-0.091	-0.015	–	-0.016	-0.032	-0.017	0.04	-0.039	–	0.183	0.039	–	-0.105	-0.033
CDK4 (UniProt P11802)	0.022	–	-0.121	-0.042	-0.056	0.031	-0.084	-0.117	0.046	0.054	0.015	-0.074	-0.006	–	0.076	0.193	0.184	0.005	-0.293	0.02
CCNDBP1 (UniProt O95273)	0.059	-0.017	-0.19	0.028	0.023	0.21	-0.055	-0.197	–	-0.045	0.046	-0.091	-0.036	-0.069	0.05	0.087	–	-0.084	-0.027	0.069
CASP8 isoform 9 (UniProt Q14790)	0.072	0.093	-0.183	0.018	-0.039	0.069	–	-0.066	-0.094	-0.095	-0.06	-0.186	-0.119	-0.021	-0.048	0.12	0.008	0.009	-0.051	-0.151
